# Unmarked numbers belong to inactive results. For some assays here: Entries with a potency or affinity are not part of this list. Active and inactive are the calls of the source. Unless noted, no rule for the calls is given here.
# What was measured:
# [1] = antimalarial activity against Dd2 strain (AID 2302;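 active = growth inhibition above 50% at the single 2 µM test dose, taken to imply half-maximal potency below 2 µM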;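 also: 0% = DMSO untreated growth and 100% = chloroquine plus artemisinin killed control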); conditions: P. falciparum Dd2 in RBCs, LDH growth readout, 72 h; at 2 µM; hits give high values
# [2] = HepG2 cytotoxicity, primary screen, cytotoxicity control for P. falciparum antimalarial project, cell-based, ATP luminescence (AID 2303;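 active = inhibition above 50%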;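 also: 0% = DMSO wells and 100% = digitonin-killed cells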); conditions: HepG2 viability, 24-48 h, at 10 µM, hits give high values
# [3] = molecular target: L-lactate dehydrogenase (Plasmodium falciparum (isolate CDC / Honduras)) (UniProt Q27743); assay: PfLDH activity inhibition – cell lysate, 3D7 strain, counter-screen for P. falciparum growth inhibition project (AID 2304);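 also: 0% = vehicle and 100% = reference inhibitor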; conditions: P. falciparum 3D7 crude extract, LDH APAD/NBT absorbance; at 2 µM; hits give high values
# [4] = inhibition of 3D7 malaria parasite growth – strain 3D7 (AID 2306);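 also: 0% = DMSO wells and 100% = chloroquine plus artemisinin control wells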; conditions: P. falciparum 3D7 erythrocytic growth, LDH absorbance, 72 h; at 2 µM; hits give high values
# [5] = molecular target: Calcium-dependent protein kinase 1 (Plasmodium falciparum (isolate 3D7)) (UniProt P62344); assay: PfCDPK1 kinase inhibitors, biochemical, TCAMS library (AID 1159585; cut-off not given, nearly all actives have IC50 up to about 0.98 µM;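 also: inhibitors leave more ATP so luminescence rises with inhibition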); conditions: recombinant PfCDPK1, Kinase-Glo ATP depletion luminescence
# [6] = molecular target: Plasmodium falciparum protein kinase 6 (PK6, PF3D7_1337100) (UniProt Q8IDW1); assay: PfPK6 kinase inhibitors, biochemical, TCAMS library (AID 1159586); conditions: recombinant PfPK6, Kinase-Glo ATP depletion luminescence
# [7] = molecular target: Protein kinase 7 (PK7), Plasmodium falciparum 3D7 (PF3D7_0213400) (UniProt Q7YTF7); assay: inhibition of Plasmodium PK7 catalytic activity – biochemical, TCAMS antimalarial set, Kinase-Glo luminescence (AID 1159587); conditions: recombinant PfPK7, Kinase-Glo ATP depletion luminescence
# [8] = molecular target: Calcium-dependent protein kinase 4 (Plasmodium falciparum (isolate 3D7)) (UniProt Q8IBS5); assay: PfCDPK4 kinase inhibitors, biochemical, TCAMS library (AID 1159588; cut-off not given, nearly all actives have IC50 up to about 0.91 µM); conditions: recombinant PfCDPK4, Kinase-Glo ATP depletion luminescence
# Sequence of Calcium-dependent protein kinase 4 (Plasmodium falciparum (isolate 3D7)) (Q8IBS5 whole entry, looked up): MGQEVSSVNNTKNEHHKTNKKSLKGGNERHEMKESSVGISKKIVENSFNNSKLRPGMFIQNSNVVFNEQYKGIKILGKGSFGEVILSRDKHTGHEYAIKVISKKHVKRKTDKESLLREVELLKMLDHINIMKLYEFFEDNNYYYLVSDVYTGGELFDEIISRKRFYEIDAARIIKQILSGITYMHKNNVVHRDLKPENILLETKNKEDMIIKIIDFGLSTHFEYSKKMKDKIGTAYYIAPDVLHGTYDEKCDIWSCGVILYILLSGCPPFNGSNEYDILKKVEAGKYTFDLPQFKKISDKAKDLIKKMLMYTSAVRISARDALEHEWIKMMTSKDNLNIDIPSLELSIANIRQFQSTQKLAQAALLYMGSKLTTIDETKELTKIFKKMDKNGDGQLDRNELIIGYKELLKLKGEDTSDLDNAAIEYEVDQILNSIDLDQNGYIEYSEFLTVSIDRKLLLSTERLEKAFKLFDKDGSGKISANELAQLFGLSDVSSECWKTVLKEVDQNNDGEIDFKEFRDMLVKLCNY
# Sequence of L-lactate dehydrogenase (Plasmodium falciparum (isolate CDC / Honduras)) (Q27743 whole entry, looked up): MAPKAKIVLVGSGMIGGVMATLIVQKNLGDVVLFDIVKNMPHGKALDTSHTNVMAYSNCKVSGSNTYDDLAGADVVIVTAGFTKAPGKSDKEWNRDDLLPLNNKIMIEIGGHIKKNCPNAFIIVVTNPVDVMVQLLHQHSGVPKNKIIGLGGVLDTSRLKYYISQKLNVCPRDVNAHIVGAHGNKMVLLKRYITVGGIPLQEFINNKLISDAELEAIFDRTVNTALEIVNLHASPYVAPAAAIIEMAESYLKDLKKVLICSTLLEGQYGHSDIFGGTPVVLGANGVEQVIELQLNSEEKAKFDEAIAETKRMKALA
# Sequence of Calcium-dependent protein kinase 1 (Plasmodium falciparum (isolate 3D7)) (P62344 whole entry, looked up): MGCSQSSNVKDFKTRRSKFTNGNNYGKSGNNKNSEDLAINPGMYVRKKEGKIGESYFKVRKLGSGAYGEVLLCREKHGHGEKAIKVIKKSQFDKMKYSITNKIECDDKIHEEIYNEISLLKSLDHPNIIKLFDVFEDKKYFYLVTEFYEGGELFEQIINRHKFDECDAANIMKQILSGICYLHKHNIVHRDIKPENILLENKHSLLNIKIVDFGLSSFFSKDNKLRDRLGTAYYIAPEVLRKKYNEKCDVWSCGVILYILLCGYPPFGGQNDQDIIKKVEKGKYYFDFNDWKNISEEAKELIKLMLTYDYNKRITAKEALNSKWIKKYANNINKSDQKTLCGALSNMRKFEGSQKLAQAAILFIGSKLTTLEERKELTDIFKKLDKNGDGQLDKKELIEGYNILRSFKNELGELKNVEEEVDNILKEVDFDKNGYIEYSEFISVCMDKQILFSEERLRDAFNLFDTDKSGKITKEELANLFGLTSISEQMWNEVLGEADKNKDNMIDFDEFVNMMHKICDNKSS
# Sequence of Protein kinase 7 (PK7), Plasmodium falciparum 3D7 (PF3D7_0213400) (Q7YTF7 1-343): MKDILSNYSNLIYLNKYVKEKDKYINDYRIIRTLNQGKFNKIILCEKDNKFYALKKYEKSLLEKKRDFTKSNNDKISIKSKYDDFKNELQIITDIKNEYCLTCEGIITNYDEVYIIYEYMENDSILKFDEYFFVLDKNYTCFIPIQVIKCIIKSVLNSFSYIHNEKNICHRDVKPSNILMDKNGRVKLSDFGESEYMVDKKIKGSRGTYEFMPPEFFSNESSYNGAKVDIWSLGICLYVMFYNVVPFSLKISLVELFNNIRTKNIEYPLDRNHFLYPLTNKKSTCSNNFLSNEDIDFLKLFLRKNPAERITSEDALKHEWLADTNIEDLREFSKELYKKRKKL
# Sequence of Plasmodium falciparum protein kinase 6 (PK6, PF3D7_1337100) (Q8IDW1 1-305): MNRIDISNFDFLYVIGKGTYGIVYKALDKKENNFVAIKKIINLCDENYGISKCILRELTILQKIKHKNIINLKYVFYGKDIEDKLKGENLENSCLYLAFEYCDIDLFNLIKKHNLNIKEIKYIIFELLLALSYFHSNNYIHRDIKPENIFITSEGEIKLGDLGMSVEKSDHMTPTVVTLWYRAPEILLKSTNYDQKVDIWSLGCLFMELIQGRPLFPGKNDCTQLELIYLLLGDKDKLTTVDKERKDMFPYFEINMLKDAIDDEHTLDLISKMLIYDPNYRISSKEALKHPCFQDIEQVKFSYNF
SMILES,growth inhibition [1],inhibition [2],inhibition [3] [%],growth inhibition [4],outcome [5],outcome [6],outcome [7],outcome [8]
CCN(CC)CCN(Cc1ccc(-c2ccc(C(F)(F)F)cc2)cc1)C(=O)Cn1c(SCc2ccc(F)c(F)c2F)nc(=O)c2c1CCC2,96% (active),100% (active),-4,91% (active),inactive,inactive,inactive,inactive
Cc1[nH]c(C)c(-c2ccc(Nc3ccc(C(F)(F)F)cn3)cc2)c(=O)c1Br,98% (active),30%,-2,99% (active),inactive,inactive,inactive,inactive
COc1ccc(-c2cc(C(=O)N[C@@H](CC3CCCCC3)C(=O)NC3CCCc4ccccc43)ccc2O)cc1 (stereo not given in full),97% (active),7%,-1,98% (active),inactive,inactive,inactive,inactive
O=C(Nc1ccccc1)N(Cc1ccccc1-c1cccc(CNCc2ccc3c(c2)OCO3)c1)C1CCN(Cc2ccccc2)CC1,64% (active),35%,1,101% (active),inactive,inactive,inactive,inactive
COC(=O)c1cccc(CNCc2ccc(-c3cccc(-c4nc5ccccc5[nH]4)c3)cc2)c1,46%,5%,-3,101% (active),inactive,inactive,inactive,inactive
CN(C)CCCn1c(N)c(-c2nc3ccccc3[nH]2)c2nc(C#N)c(C#N)nc21,101% (active),100% (active),-1,102% (active),inactive,inactive,inactive,inactive
COc1ccccc1C1CCN(C2CCC(NC(=O)/C=C/c3cccc(C(F)(F)F)c3)CC2)CC1 (stereo not given),34%,38%,-3,99% (active),inactive,inactive,inactive,inactive
O=C(N[C@H]1CCN(CCc2ccc(O[C@H]3CCNC3)c(Br)c2)C1)c1ccc(Cl)c(Cl)c1,0%,28%,-4,100% (active),inactive,inactive,inactive,inactive
COC(=O)c1ccc2nc(-c3cc(OC)c(O)c(C(=O)NC4CCN(Cc5ccccc5)CC4)c3)[nH]c2c1,-2%,8%,0,85% (active),inactive,inactive,inactive,inactive
NC1=NC2(CCCCC2)N(OCCCCCCC2CCCCC2)C(N)=N1,49%,77% (active),-4,97% (active),inactive,inactive,inactive,inactive
CO/C(=C\C=C\c1cc2cc(Cl)c(Cl)cc2[nH]1)C(=O)NC1CCN(CCNc2ccccc2)CC1,98% (active),60% (active),1,102% (active),inactive,inactive,inactive,inactive
O=C(/C=C/c1ccc(C(F)(F)F)cc1)NCCCCCN1CCCN(C(=O)Nc2ccc(Cl)c(Cl)c2)CC1,17%,89% (active),0,100% (active),inactive,inactive,inactive,inactive
CCNC(=O)Nc1ccc(-c2ccc(-c3nc4c(C)cccc4[nH]3)s2)cc1,13%,18%,-2,96% (active),inactive,inactive,inactive,inactive
CC(=O)Nc1ccc(S(=O)(=O)N(Cc2cccc(Oc3ccccc3)c2)C2CCN(C/C=C(\C)CCC=C(C)C)CC2)cc1,99% (active),22%,0,100% (active),inactive,inactive,inactive,inactive
COc1cccc(CNC(=O)c2cc(CNCc3ccccc3)ccc2-c2cccc(CNCc3ccc(-c4ccccc4)cc3)c2)c1,15%,22%,8,95% (active),inactive,inactive,inactive,inactive
CC(C)CC(NC(=O)c1ccc(F)cc1)C(=O)N[C@H](/C=N/N1CCNC1=O)CC(C)C (stereo not given in full),84% (active),-5%,-4,89% (active),inactive,inactive,inactive,inactive
CCCCCCCn1c(=N)n(CC(O)c2ccc(Cl)c(Cl)c2)c2ccccc21 (stereo not given),100% (active),99% (active),2,98% (active),inactive,inactive,inactive,inactive
CCCCCCCCCc1c(C)[nH]c2ccccc2c1=O,96% (active),-16%,7,97% (active),inactive,inactive,inactive,inactive
O=c1cc(NCCC(CNCc2ccc(Br)o2)NCc2cc(Br)cc(Br)c2)[nH]c2ccccc12 (stereo not given),90% (active),2%,6,98% (active),inactive,inactive,inactive,inactive
Cc1cc(N2CCCC2)nc(Nc2ccc(NC(=O)C(C)C)cc2)n1,36%,40%,2,97% (active),inactive,inactive,inactive,inactive

SMILES,growth inhibition [1],inhibition [2],inhibition [3] [%],growth inhibition [4],outcome [5],outcome [6],outcome [7],outcome [8]
COc1ccc(CCNCC(O)c2cccc(Br)c2)c(Cl)c1OC (stereo not given),70% (active),18%,0,87% (active),inactive,inactive,inactive,inactive
CCNC(C)(C)CN(Cc1ccc(-c2ccc(C(F)(F)F)cc2)cc1)C(=O)Cn1c(SCc2ccc(F)cc2)nc(=O)c2c1CCC2,94% (active),99% (active),2,95% (active),inactive,inactive,inactive,inactive
CCCCCCNC(=O)C1Cc2c([nH]c3ccc(C)cc23)C2(CCN(Cc3ccccc3)CC2)N1 (stereo not given),25%,25%,6,84% (active),inactive,inactive,inactive,inactive
O=C(/C=C/c1ccc(Cl)c(Cl)c1)NCCCCCN1CCC(NC(=O)c2ccc(F)c(F)c2)CC1,20%,36%,-3,99% (active),inactive,inactive,inactive,inactive
CCC1N=C(N)N=C(N)N1OCc1cccc2ccccc12 (stereo not given),1%,66% (active),-4,93% (active),inactive,inactive,inactive,inactive
COc1ccc(CCN(C)CCOc2ccc(NC(=O)c3cc(SC)cc4c(=O)c5ccccc5[nH]c34)cc2)cc1OC,44%,7%,0,87% (active),inactive,inactive,inactive,inactive
Cc1cc(NN=Cc2ccccc2Cl)c2ccccc2n1,30%,-3%,2,102% (active),inactive,inactive,inactive,inactive
O=C(Nc1ccc(OC2CCN(Cc3ccc(F)cc3)CC2)c(Cl)c1)c1ccc(F)cc1,95% (active),37%,-1,97% (active),inactive,inactive,inactive,inactive
CCCC(=O)c1cnc2c(I)cccc2c1Nc1ccccc1C,26%,7%,4,90% (active),inactive,inactive,inactive,inactive
O=C(Nc1ccc(S(=O)(=O)N2CCCCC2)cc1)c1cc(-c2cc(Cl)ccc2O)n[nH]1,87% (active),36%,0,97% (active),inactive,inactive,inactive,inactive
O=C(NCC1CCC(C(=O)NCc2cccc3ccccc23)CC1)c1ccc(O)c(-c2ccc(Cl)c(Cl)c2)c1 (stereo not given),92% (active),0%,-6,100% (active),inactive,inactive,inactive,inactive
CN1CCN(Cc2ccc(OCc3cccc(COc4ccc(CN5CCN(C)CC5)cc4I)c3)c(I)c2)CC1,69% (active),93% (active),0,92% (active),inactive,inactive,inactive,inactive
Cc1ccc(CON2C(N)=NC(N)=NC2(C)C)c(Cl)c1 (tested in a mixture with another compound),96% (active),67% (active),0,91% (active),inactive,inactive,inactive,inactive
O=C(NCCN1CCOCC1)c1csc(C2CCCN(C(=O)c3ccc(O)c(-c4cc(Cl)cc(Cl)c4)c3)C2)n1 (stereo not given),50% (active),12%,6,97% (active),inactive,inactive,inactive,inactive
O=C(Nc1ccccc1)N(Cc1cccc(-c2cccc(CNCc3ccc4c(c3)OCO4)c2)c1)C1CCN(Cc2ccccc2)CC1,84% (active),96% (active),0,101% (active),inactive,inactive,inactive,inactive
CC(CN1CCN(C)CC1)C(=O)Nc1cccc(-c2ccc(-c3nc4ccccc4[nH]3)s2)c1 (stereo not given),59% (active),2%,2,97% (active),inactive,inactive,inactive,inactive
COc1cccc(-c2c(C#N)c(N)nc3c2c(C)nn3-c2ccccc2)c1O,100% (active),4%,7,100% (active),inactive,inactive,inactive,inactive
CC[C@H](C)CNC(=O)c1ccnc(-c2cccc(CN3CCC(N4CCCC4)CC3)c2)c1,12%,-8%,-2,97% (active),inactive,inactive,inactive,inactive
COc1cc(C(=O)N2CCN(C(C)C)CC2)ccc1CN(C)CCCCN1CCN(c2cccc(Cl)c2Cl)CC1,98% (active),79% (active),6,101% (active),inactive,inactive,inactive,inactive
CC1CCCCN1CCCNc1nc(NCc2ccccc2)c2ccccc2n1 (stereo not given),14%,24%,0,95% (active),inactive,inactive,inactive,inactive
